HT1080 IDH1KD tx = HT-1080 IDH1 knockdown cell toxicity (counter line) | Potency, µM (top dose mostly 46.1 µM), without a hit: top-dose activity, negative = toxicity, hits mostly cytotoxic | hit rate 2% among 360,000 | HT-1080 IDH1 knockdown viability, ATP luminescence, 48 h;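 note: potency is the fitted concentration of half-maximal effect; 0% = DMSO wells and -100% = cell-free medium wells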
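Knockdown cells (IDH1KD HT-1080) received compounds 2 h after plating at 750 cells/well and were kept 48 h at 37 °C in 5% FBS RPMI. A CellTiter-Glo luminescence read gave % activity for curve fitting.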
DT40 TDP1 no CPT = qHTS for Inhibitors of human tyrosyl-DNA phosphodiesterase 1 (TDP1): qHTS in cells in absence of CPT; DT40 Tdp1-/- hTDP1 cells, no CPT, ATP luminescence, 48 h; Potency, µM (highest dose often 46.2 µM), without a hit: at the top dose activity change, negative = growth inhibition, most hits filed as inhibitors; AID 686978, 2013; hit rate 15% among 420,000; note: potency is the fitted concentration of half-maximal effect; nearly all actives have a fitted effect of over 55% in size
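Growth kinetics read by CellTiter-Glo luminescence after ≥48 hr at 37 °C. Cells: DT40 Tdp1-/- stably carrying human TDP1, 400 per well, compound exposure in the absence of CPT (DMSO vehicle).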
IL-1B inflam inh = blocks inflammasome-driven IL-1 beta release; THP-1 LPS/ATP IL-1B secretion, AlphaLISA, 16 h; stronger effect = lower value; activity change, % at 57.5 µM; hit rate 4.7% among 360,000; in the data active = activity change below about -50%; inconclusive = mostly about -30% to -49%
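Secreted IL-1B measured by AlphaLISA bead assay after 16 h compound exposure of THP-1 cells; compounds (final up to 57.5 uM) added 1 h before LPS (250 ng/mL) and ATP (1.25 mM) stimulation; lower signal means less secretion.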
HT1080NT lethal = kills 2HG-producing HT-1080-NT fibrosarcoma cells | HT-1080-NT fibrosarcoma viability, CellTiter-Glo ATP luminescence, 48 h | Potency, µM (doses to about 46.1 µM), for inactives: top-dose activity, negative = less viability, most hits filed as cytotoxic | hit rate 1.6% among 360,000;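 note: NT is the 2HG producing partner of a matched IDH1 knockdown line; potency is the fitted concentration of half-maximal effect; 0% = DMSO-treated cells and -100% = media-only wells without cells; nearly all actives have a fitted effect of over 55% in size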
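Luminescent CellTiter-Glo readout after 48 hours of compound exposure at 37 degrees C defined viability of HT-1080-NT cells. Activity was normalized to DMSO wells and cell-free media wells; concentration-response curves were fitted and assigned curve classes.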
TDP1 cell CPT = growth inhibition of DT40 Tdp1-/-;hTDP1 cells with camptothecin (screen for TDP1 inhibitors). chicken DT40 Tdp1-/-;hTDP1 cells + 20 nM CPT, ATP luminescence, 48 h. Potency, µM (highest dose often 46.2 µM), for the others: at the highest dose activity change, negative = growth inhibition, usual class: inhibitors. hit rate 12% among 420,000. AID 686979; note: potency is the fitted concentration of half-maximal effect; nearly all actives have a fitted effect of over 55% in size
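Chicken DT40 Tdp1-/- cells complemented with human TDP1, 400 cells/well, exposed to compounds plus 20 nM camptothecin for at least 48 h at 37 C; viability read as ATP content by CellTiter-Glo luminescence.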
An asterisk follows results filed as active; ? = inconclusive; / = not tested or not shown; ! = a repeat was not active; [ ] = another dose, or the depositor's remark. Sampled rows, rich in hits. Any-hit rate of the full collection: about 19%. Unless noted, calls come from the whole dose curve; as a rule, active = well fitted curve in the direction sought with a large enough effect; inconclusive = small, poorly fitted or top-dose-only effect, or another doubt; inactive = no such curve, though single readings can be large; an effect the other way counts as inactive or inconclusive. Unless noted, % is set by controls: 0 for no effect and ±100 for the full control effect.

SMILES	HT1080 IDH1KD tx	DT40 TDP1 no CPT	IL-1B inflam inh	HT1080NT lethal	TDP1 cell CPT
COCCNC(=O)C1(C)Cc2c(-c3ccc4c(c3)OCO4)ccnc2O1 (configuration not stated)	18µM*	8.2µM*	28	?	12µM*
O=C(Cc1ccc([N+](=O)[O-])cc1)Nc1cccc(C(=O)N2CCCC2)c1	5%	?	3	0%	?
COC(=O)c1ccc(OCC(O)Cn2cnc3cc(C)c(C)cc32)cc1 (configuration not stated)	/	9.2µM*	/	/	?
O=c1c2nnn(-c3ccccc3)c2ncn1C/C=C/c1ccccc1	-2%	26µM*	-4	-7%	-25%
Cc1cccc(NC(=O)c2cnn(C)c2)c1C	19%	-8%	4	13%	-19%
Cc1cc([N+](=O)[O-])nn1CC(=O)NC1CCCCC1	1%	-10%	5	4%	1%
CCCCCCCCCCCCCC[N+](C)(C)Cc1ccccc1	/	1.1µM*	/	/	1.2µM*
Cc1ccc(C)c(NC(=O)Cn2c(=O)n(Cc3ccc4c(c3)OCO4)c(=O)c3oc4ccccc4c32)c1	/	2.9µM*	/	/	2.9µM*
CCN(CC)C1CCN(C(=O)c2cnn(-c3ncc4c(n3)-c3ccccc3CCC4)c2COC)C1 (configuration not stated)	/	-8%	/	/	24%[9.04 µM]
O=C(CSc1nc2ccccc2nc1Cc1ccc(Cl)cc1)N1CCN(c2ccccc2F)CC1	/	21µM*	/	/	16µM*
COc1ccc2c(c1)c(C(=O)N/N=C/c1cccc(Br)c1)c(C)n2C	-6%	10µM*	0	-10%	?
Cc1c(CCCN)c2ccccc2n1Cc1ccccc1	21µM*	16µM*	-71*	?	?
O=C(CCN1C(=O)c2ccccc2C1=O)CN1CCOCC1	-1%	-2%	6	-3%	7%
Cc1cc(-c2ccccc2)n2ncc(-c3ccccc3)c2n1	-13%	-22%	-10	-20%	-17%
O=C1CCCC2=C1C1(CCCCC1)N=C(Nc1nc3ccccc3s1)N2	-3%	?	27	16%	18µM*
O=C(Nc1cccc(NC(=O)c2ccco2)c1)c1ccccc1	1%	-16%	-12	-7%	-20%
CCCCCCCn1c(C)nnc1-c1cnn(C)c1N	-4%	7%	0	-5%	-8%
CCc1cc2c(=O)c(-c3nc4ccccc4n3C)c(C)oc2cc1OC(C)=O	-7%	?	17	-7%	?
Cc1ccccc1-c1ccc2ncnc(NCCN3CCOCC3)c2c1	/	7.3µM*	/	/	5.8µM*
O=C1CC(SC(=Nc2ccccc2)Nc2ccccc2)C(=O)N1c1cccc(Cl)c1 (configuration not stated)	23µM*	18µM*	-6	?	?
O=S1(=O)CC(O)C(N2CCC(c3ccccc3)CC2)C1 (configuration not stated)	8%[9.24 µM]	-5%	0	-12%	-11%
COc1ccc(N2CC(O)=C(c3nc(-c4ccccc4)cs3)C2=N)cc1	-21%	21µM*	38	-11%	?
Cc1oc(-c2ccccc2NC(=O)C2CCCO2)nc1CNC(=O)c1[nH]c2c(C)ccc(C)c2c1C (configuration not stated)	/	?	/	/	5%[9.04 µM]
O=C(N/N=C/C(Cl)=C/c1ccccc1)c1ccccn1	7%	?	-57*	8%	?
Cc1ccc(C)c(N2CCN(C(=O)c3cnn(-c4ccccc4Cl)c3C3CCN(C(=O)OC(C)(C)C)CC3)CC2)c1	/	13µM*	/	/	13µM*
SMILES	HT1080 IDH1KD tx	DT40 TDP1 no CPT	IL-1B inflam inh	HT1080NT lethal	TDP1 cell CPT
CCCNC(=O)C1(C)CCN(Cc2cccc(OC(=O)c3ccccc3)c2)C1 (configuration not stated)	11%	1%	-23	0%	-6%
COCCCNC(=O)Cc1c(C)c2cc3c(cc2oc1=O)OC(C)(C)CC3	-16%	26µM*	17	-21%	26µM*
COC(=O)C[N+](C)(C)C/C=C\c1ccccc1	20%	-22%	-12	18%	20%
CCCCCCOc1ccc(/C=c2\s/c(=C(/C#N)C(=O)NCc3ccco3)n(-c3ccccc3)c2=O)cc1	-8%	6.5µM*	8	10%	2.9µM*
CCN(CC(=O)Nc1cc(Cl)ccc1C)C(=O)C1CCCCC1	14%	-1%	11	3%	4%
C[C@@H]1CCC(=O)N(CC[C@H](Sc2ccc(Br)cc2)c2ccccc2)CC1	?	20µM*	-71*	?	18µM*
Fc1cccc(-n2ncc(-c3nnnn3-c3ccccc3)c2C(F)(F)F)c1	1%	-23%	2	-1%	-6%
CC1=NN(C(N)=S)C(=O)C1N=Nc1ccc(F)cc1 (configuration not stated)	1%	?	-8	-6%	-24%
Cc1ccn2cc(-c3ccc4c(c3)NC(=O)CO4)nc2c1	2%	-24%	-13	17%	0%
O=C(NCc1ccccc1)c1csc(-c2cccnc2)n1	-13%	5.8µM*	?	-13%	?
Cc1ccc(-c2nnc(NC(=O)CCS(=O)(=O)c3ccc(F)cc3)o2)c(C)c1	-8%	-6%	6	-14%	-6%
COc1ccc(Oc2ncc3nc(-c4cn(C)c5ccccc45)c(=O)n(C4CC4)c3n2)cc1	/	10%	/	/	4%
COc1cc(OC)c(N(C)C(=O)c2cc3c(s2)-c2ccccc2OC3)cc1Cl	/	23µM*	/	/	13µM*
COc1ccccc1OCCNC(=O)CNC(=O)c1ccc(C(C)(C)C)cc1	?	-21%	-28	-7%	-11%
CCOC(=O)c1c(NC(=O)CSc2nnnn2-c2ccc(OC)cc2)sc(C)c1C	16%	4.1µM*	-59*	0%	6.5µM*
CN(C)c1ccc(NC(=S)Nc2ccc3c(c2)c(=O)n(C)n3-c2ccc(C(C)(C)C)cc2)cc1	18µM*	12µM*	5	?	21µM*
Cc1ccc(N=Nc2c(N)[nH]n3c(=O)cc(-c4ccccc4)nc23)cc1	0%	15µM*	5	4%	?
O=C(Nc1ccc(N2CCN(C(=O)c3ccco3)CC2)c(Cl)c1)c1cc2ccccc2o1	15µM*	8.2µM*	-105*	?	4.1µM*
CCN(CC)S(=O)(=O)c1ccc(N2CCN(C)CC2)c(NC(=O)Nc2ccc(C)cc2)c1	21µM*	?	/	8.2µM*	?
O=C1C2C3c4ccccc4C(c4ccccc43)C2C(=O)N1c1ccncc1 (configuration not stated)	-1%	16µM*	28	5%	21µM*
COc1cc2ccccc2cc1C(=O)NC1CCC(C)CC1 (configuration not stated)	8%	-62%	-51*	2%	?
CC(C)(C)N=C1NN=C(c2ccc(S(=O)(=O)N3CCCCC3)cc2)CS1	-15%	?	-30	-21%	16µM*
CC1=C/C(=N\NC(=S)NCc2ccccc2)CC1	10%	1.3µM*	11	-10%	1.5µM*
